The record followed here is PubChem BioAssay (EPA / NIEHS).

Calls of active or inactive are those of the source. Rule for the calls: active = hit-call score of the fitted dose curve at least 0.9, where 1 is the maximum; inactive = score below 0.9.

The AC50 is the concentration at which the activity in the assay is half-maximal.

Chain of Cytochrome P450 2C19 (Homo sapiens) (P33261 whole entry, looked up): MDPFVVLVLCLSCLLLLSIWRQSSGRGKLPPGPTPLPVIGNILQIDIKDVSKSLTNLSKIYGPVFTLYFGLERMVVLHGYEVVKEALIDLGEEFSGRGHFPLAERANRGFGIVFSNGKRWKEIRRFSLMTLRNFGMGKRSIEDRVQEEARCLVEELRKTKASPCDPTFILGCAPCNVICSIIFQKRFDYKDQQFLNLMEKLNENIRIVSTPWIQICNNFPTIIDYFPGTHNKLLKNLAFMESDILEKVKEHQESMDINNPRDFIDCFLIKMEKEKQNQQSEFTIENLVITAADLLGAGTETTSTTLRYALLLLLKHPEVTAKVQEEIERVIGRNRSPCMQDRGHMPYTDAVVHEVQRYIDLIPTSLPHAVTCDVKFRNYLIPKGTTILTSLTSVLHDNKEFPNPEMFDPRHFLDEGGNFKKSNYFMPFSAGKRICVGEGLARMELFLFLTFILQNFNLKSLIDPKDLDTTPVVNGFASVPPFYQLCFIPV

Read-out in this test: Cytochrome P450 2C19 (Homo sapiens) (UniProt P33261)
Kind of test: LTEA_HepaRG_CYP2C19: Life Technologies and Expression Analysis (LTEA) Assay for CYP2C19 using HepaRG (AID 2283482). The settings on record: mRNA level, 48 h; actives raise or lower the signal. How it is done: LTEA_HepaRG is a cell based, multiplexed-readout assay that uses HepaRG, a human liver cell line, with measurements taken at 48 hours after chemical dosing on a 96-well plate.LTEA_HepaRG_CYP2C19 is one of 102 assay component(s) measured in the LTEA HepaRG cell culture assay. It is a marker of NR mediated metabolism.Data from the assay component LTEA_HepaRG_CYP2C19 was analyzed into 1 endpoint. This assay endpoint, LTEA_HepaRG_CYP2C19, was analyzed with bidirectional fitting relative to DMSO as the negative control and baseline of activity. Using a type of inducible reporter, measures of mRNA induction for gain or loss-of-signal activity can be used to understand regulation of transcription factor activity. To generalize the intended target to other relatable targets, this assay endpoint is annotated to the cyp intended target family, where the subfamily is xenobiotic metabolism.
A total of 1060 chemcials from the ToxCast library were tested in eight-point concentration-response experiments. Cell culture and cytotoxicity assays were conducted at Thermo Fisher Scientific's Custom Services facility (Madison, WI). A single lot of human HepaRG cells (Thermo Fisher Scientific, Frederick, MD) was used for the cell culture experiments. 96-well format collagen type I coated plates of human HepaRG cells were prepared using established methods. Briefly, cryopreserved HepaRG cells were thawed, plated at a density of approximately 100,000 cells/well in HepaRG Thaw, Plate, and General Purpose media (HPRG770, Thermo Fisher Scientific), and incubated for 48 hours. 0.5% DMSO was selected as vehicle control to balance the requisite need of DMSO in HepaRG cultures to maintain differentiation (for example, baseline metabolism, proportions of hepatocytes vs. cholangiocytes), while enabling further hepatic receptor pathway activation (for example, PXR and CAR) in response to chemical exposure. 48 hours after plating, the culture medium was replaced with HepaRG Serum-Free Incudtion Media. Cells were exposed to each test chemical in duplicate and maintained in CO2 incubators for another 48 hours. Chemical plates were thawed to room temperature and 200x concentrations of treatment groups were prepared. 8-point conentration-reponse curves were made with the highest exposure at 100 uM, followed by half-log dilutions, all in 0.5% DMSO. Each test plate contained variouse controls, induction positive controls (1mM phenobarbital), cytotoxicity positive controls ([…] aflatoxin B1), vehicle controls (0.5% DMSO), and total lysis controls (0.5% DMSO). Cell morphology images were taken using an Essen IncuCyte FLR automated microscope, with six 96-well plates imaged in about 24 minutes. Images were captured and exported and JPEG files. Spent culture media was transfered to black-well plates for the LDH assay, and remaining media was sorted at -80 C for later use. Cells were treated with RLT buffer and frozen until shipped for gene expression analysis. Total RNA was isolated from the cell suspension in 75 uL of Buffer RLT (Qiagen, Germantown, MD 20874) by Quintiles/Expression Analysis (Durham, NC) using a custom isolation procedure. Total RNA from each plate well was transferred to a preamplification plate. Fluidigm's 96.96 Dynamic ArrayTM (Fluidigm, Amsterdam, the Netherlands) technology was used for gene expression analyses by quantitative reverse transcription polymerase chain reaction (qRT-PCR, performed by Quintiles/Expression Analysis, Durham, NC)89. Standard TaqManTM Assays (Applied Biosystems/ThermoFisher Scientific, Foster City, CA) were used to assess the expression of 93 genes selected based on their selectivity and sensitivity to important hepatic receptors known to be modulated by environmental chemicals; importance in human hepatocyte functionality; and hepatotoxicity. […]
Consider `CC1=C(/C=C/C(C)=C/C=C/C(C)=C/C(=O)O)C(C)(C)CCC1`, for which the AC50 is 27 µM (active).

For `O=C(OCCOCCOC(=O)c1ccccc1)c1ccccc1`, the compound was called inactive.

As to `CCCCCCC(=O)O`, the compound was classed as inactive.

`Oc1cccc(O)c1`: the compound was classed as inactive.

Regarding `C#C[C@]1(O)CC[C@H]2[C@@H]3CCC4=CC(=O)CC[C@@H]4[C@H]3CC[C@@]21C`, the half-maximal activity concentration (AC50) was 9.92 µM (active).

Consider `c1ccc2c(c1)ccc1ccccc12`, for which the concentration at half-maximal activity (AC50) is 15.4 µM (active).

For `CCCCC(CC)COC(=O)CCCCC(=O)OCc1ccccc1` (stereo not given), the result was inactive.

Regarding `OCCC(F)(F)C(F)(F)C(F)(F)C(F)(F)C(F)(F)C(F)(F)F`, the call was inactive.

Consider `OC1CCC(C2CCCCC2)CC1` (stereo not given), for which the call was inactive.

Turning to `O=C(O)c1ccccc1C(c1ccc(O)cc1)c1ccc(O)cc1`, the result was inactive.

On to `CCN(CC)CCNc1ccc(CNC=O)c2sc3ccc(OC)cc3c(=O)c12`, for which the call was inactive.

Consider `N#C[C@@H]1CC(F)(F)CN1C(=O)CNC1CC2CCC(C1)N2c1ncccn1` (stereo not given in full), for which the AC50 was 69 µM (active).

For `CC(=O)CC(C)(C)O`, the outcome was inactive.

Consider `c1ccc2cc3c(ccc4ccccc43)cc2c1`, for which the concentration at half-maximal activity (AC50) was 15.2 µM (active).

Regarding `NC(=O)N(O)[C@@H]1C=C[C@H](Oc2cccc(Oc3ccc(F)cc3)c2)C1`, the concentration at half-maximal activity (AC50) was 76.7 µM (active).

Consider `CC(=O)NC1(c2cccc(F)c2)CCN(CC[C@@]2(c3ccc(Cl)c(Cl)c3)CN(c3ccccc3)C(=O)CO2)CC1`, for which the compound was called inactive.

With `CC(C)CCCCCCOC(=O)CCCCC(=O)OCCCCCCC(C)C`, the compound was classed as inactive.

In the case of `CCC(=C(c1ccc(O)cc1)c1ccc(OCCN(C)C)cc1)c1ccccc1`, the AC50 is 91.4 µM (active).

For `CCOC(=O)CC(O)(CC(=O)OCC)C(=O)OCC`, the outcome was inactive.

As for `CCCCCCCCOC(=O)CCCCCCCCC(=O)OCCCCCCCC`, the compound was called inactive.

For the compound `CCc1nn(C2CCCCC2)c2cc(C3(C#N)CCC(C(=O)O)CC3)ccc12` (stereo not given), the AC50 was 63.3 µM (active).

As to `COC(=O)CCCCC(=O)OC`, the compound was classed as inactive.

For `O=[N+]([O-])c1ccc(O)cc1`, the call was inactive.

Consider `C[C@@H]1C[C@H]2[C@@H]3CCC4=CC(=O)C=C[C@]4(C)[C@@]3(F)[C@@H](O)C[C@]2(C)[C@@]1(O)C(=O)COP(=O)(O)O`, for which the compound was called inactive.

As for `CC#C[C@]1(O)CC[C@H]2[C@@H]3CCC4=CC(=O)CCC4=C3[C@@H](c3ccc(N(C)C)cc3)C[C@@]21C`, the AC50 was 33 µM (active).

With `Nc1cccc2c(N)cccc12`, the compound was called inactive.

In the case of `OCCC(F)(F)C(F)(F)C(F)(F)C(F)(F)C(F)(F)C(F)(F)C(F)(F)C(F)(F)F`, the compound was classed as inactive.

`CCCOc1sc(C(=O)N2CCC(c3cc(CN)ccc3F)CC2)c(C)c1Br`: the compound was called inactive.

Consider `O=c1c(-c2ccc(O)cc2)coc2cc(O)ccc12`, for which the compound was called inactive.

With `CN(C)C=O`, the compound was classed as inactive.

Consider `Oc1cc2ccccc2c2ccccc12`, for which the compound was called inactive.

Consider `CN1CCN(c2ccccc2/C=C2\SCCN(c3ccc(Cl)c(Cl)c3)C2=O)CC1`, for which the call was inactive.

As for `CN1CCC[C@H]1c1cccnc1`, the outcome was inactive.

As to `CC[C@H](c1ccc(O)cc1)[C@@H](CC)c1ccc(O)cc1`, the AC50 is 80.3 µM (active).

`CC(C)(C)c1cccc(C(C)(C)C)c1O`: the compound was called inactive.

Consider `CCCCCCCCC(=O)O`, for which the outcome was inactive.

In the case of `Cc1oc(-c2ccccc2)nc1CCOc1ccc(C[C@H](Nc2ccccc2C(=O)c2ccccc2)C(=O)O)cc1`, the AC50 was 23.3 µM (active).

For `CC(O)CO` (stereo not given), the call was inactive.

With `CCCCC(CC)COC(=O)CCCCC(=O)OCC(CC)CCCC` (stereo not given), the compound was classed as inactive.

For `COCC(C)O` (stereo not given), the outcome was inactive.
